These results are taken from the supplement of paper PMC6555819.

In the test the test system is VDR:RXRa (NR concentration 270 nM, RXRa partner concentration 90 nM). In words: PBM binding z-score (relative to random genomic background probes); higher = stronger binding; sequences stand for … in GC…GCGATTGACAGCGTAGAATGAAGG
On the procedure:
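Protein-binding microarray (Agilent 4x180K custom design, double-stranded 60-nt probes: 5' GC cap, 34-nt variable region, 24-nt constant primer region; full probe sequence given). Purified or IVT nuclear receptor:RXRα heterodimers (3:1 NR:RXRα, mostly 270:90 nM) or homodimers were incubated for 1 h in PBS with 2% milk and no ligand, then detected with Alexa488 antibodies. Fluorescence from o1-orientation probes (~5 replicates averaged) was converted to z-scores against 500 random hg19 background probes. Variable regions are seed direct-repeat (DR0–DR5) sites, all their single-nucleotide variants and half-site ablations.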
CCTTACCGGTCACTGACAGGTTATAGCATTTGGA gave a PBM binding z-score of 0.869.

TCATAGAGGTAAACAGGTGAAAGTCCGTAAGTTA registered a PBM binding z-score of 0.83.

The sequence AATACATGGTCACTAGGCCAGAGTAGGTACGAAT gave a PBM binding z-score of -0.0294.

Turning to AGAATGATGTTATACGTAGATCAGGGAAGAAAGT, the PBM binding z-score was -0.209.

Take ATATGTAGGTTATCGGGTCATTAAGTTTGCGCAT: the PBM binding z-score was found to be 6.04.

With CGTCCAAGGTCATAGGAGGTCAGCGAAGACAGAT, the PBM binding z-score came out at 6.6.

With GATAGCAGGCCATTTGGGTCACTCAATGACGGGC, the PBM binding z-score is 1.07.

In turn, CAAACTAGTTCACCGGAAGGTCAAAGTCCGCATG came in with a PBM binding z-score of 5.4.

On to GCATATAGGTAATACAAGGGGAAAGTCCGATTGT, for which the PBM binding z-score is -0.0932.

The sequence ACTATTAGTCGACTTAGGGCAACCGATACGACGC returned a PBM binding z-score of -0.299.

TCTTGTAGACCAATAGAGGTTAAGAAAGTGCGCT registered a PBM binding z-score of 1.82.

On to AGAACGAGGGCACGCTGCGTTGATAGCAGAGTAG, for which the PBM binding z-score came out at 0.741.

Take TGTCAAAGTTCGAAGGTAACGTAAGTATCCACAC: the PBM binding z-score was 1.78.

Consider TCATATAGGTAAAAGGTGAAATTCGGTGTGGTAA, for which the PBM binding z-score stood at 1.58.

For CCTTACGGGGCACTCCAGGTTATAGCATCGGAGT, the PBM binding z-score was 0.0326.

Sequence CATACAGGGTCAGCTAGGCCAGAGAAGGGACGGC came in with a PBM binding z-score of 3.84.

In turn, TGAATGAGGTTATAAGATCAGCGAACGTTGCAAA returned a PBM binding z-score of 0.842.

In the case of GCTTGTAGATCAAGGGTAAGAAAGACTAAGCTAA, the PBM binding z-score was -0.559.

In the case of CCTACTAGGCCATCAGGTCATTGATATCAACGTT, the PBM binding z-score was 2.26.

Sequence CCTACTGGACCATTCAGAGGTCATTGATCATATG yielded a PBM binding z-score of 3.95.

With ACTAGCAGGCCAAGTTTGGGTCACTCACACAAAG, the PBM binding z-score is 0.806.

TGAATGAGGTTAAAAATCAGGGAACGTGGCGTCG came in with a PBM binding z-score of 0.855.

CCGACTGGGGCACAAAGGTTACCATACCATCCGG had a PBM binding z-score of 1.73.

Regarding CCGACTGGAGCAGAAAGGTTACCATACCATCCGG, the PBM binding z-score turned out to be 0.564.

GATATAGGGTCAAGGCCAGAGTACGCGTATTGAT displayed a PBM binding z-score of 4.5.

CCTTAAGGGTCAAGGTTATAGCACGGGTGGTACG displayed a PBM binding z-score of 4.72.

CCTGCTAGGTCATGGTCAGTTAATCTACAGTATG came in with a PBM binding z-score of 2.28.

ACAGACAGGTTAGTGAAGGTAACTCAGCTGGACG returned a PBM binding z-score of -0.0325.

In turn, TCTCGGAGGACAGGAAAGGTCAGAGCTCGACATC returned a PBM binding z-score of 2.7.

Sequence CGAACTGGGTCATTGACAGGACAGTGAATAGTAA displayed a PBM binding z-score of 2.05.

In turn, CCTCGGAGGACGACAGGAGGTCAGAGCTGCCAGA came in with a PBM binding z-score of 1.44.

As to CGTCAAAGTTCAACTAAGGTAAGGTAAAGCACGC, the PBM binding z-score was determined as 4.17.

As for TGTTGTAGATCAAGCAGGTTAAGAAAGCCTGAGT, the PBM binding z-score was found to be 0.0987.

As to AGAATGAGGTTATACGTAGATCAGTGAAGAAAGT, the PBM binding z-score came to 1.31.

As to TCTGCTAGGTCAGTAGGTCAGCTAACGAGCTGCC, the PBM binding z-score came to 0.994.

In turn, TCTCGGAGGACACCAAGGTCAGAGCTTTCCAGAG came in with a PBM binding z-score of 3.36.

Turning to TCAAATAGGTAAATGCTAGGTGAAAGTCCGATCT, the PBM binding z-score turned out to be 0.866.

Take CGTCCAAGGTCAAAGGTCGGTGAAGAGATGACGG: the PBM binding z-score was 5.32.

On to GCTGCTAGGTCAGATTGGTCAGCTAACGGGTACG, for which the PBM binding z-score turned out to be 0.624.

TCTCGGAGGACACGTAAGGTCAGAGCTCGACATC returned a PBM binding z-score of 2.69.
